In PubChem BioAssay AID2107 (National Center for Advancing Translational Sciences (NCATS), 2009):
In all, about 240,000 compounds went through this assay and about 20 (0.008%) were called active. Another 1% or so got no clear call; they are omitted. Calls come from the whole dose curve; as a rule, active = well fitted inhibition curve with a large enough effect; inconclusive = small, poorly fitted or top-dose-only effect, or effect the other way; inactive = flat fitted curve, though single readings scatter. Not all results are given here. Peptide text beside a SMILES is read from it.

target: Alpha-galactosidase A (Homo sapiens) (UniProt P06280); assay: qHTS Assay for Inhibitors and Activators of Human alpha-Galactosidase From Spleen Homogenate; details: 4MU-alpha-Gal fluorescence, 40 min; series mostly up to 80 µM; activity change, negative = inhibition: at the top concentration;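 note: 0% = enzyme with vehicle and -100% = no enzyme basal signal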
Sequence (P06280 32-429 limits assumed): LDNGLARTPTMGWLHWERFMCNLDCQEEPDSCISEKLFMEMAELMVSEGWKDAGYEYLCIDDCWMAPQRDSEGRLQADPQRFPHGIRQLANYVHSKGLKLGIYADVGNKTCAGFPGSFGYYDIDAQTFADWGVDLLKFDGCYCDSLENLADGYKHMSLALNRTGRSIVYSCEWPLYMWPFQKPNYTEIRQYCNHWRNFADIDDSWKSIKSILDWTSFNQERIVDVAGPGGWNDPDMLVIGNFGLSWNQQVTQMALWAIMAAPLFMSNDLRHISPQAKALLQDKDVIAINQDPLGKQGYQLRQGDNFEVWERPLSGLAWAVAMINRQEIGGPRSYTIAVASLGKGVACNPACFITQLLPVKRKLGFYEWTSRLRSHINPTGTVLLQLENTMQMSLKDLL
Text: NIH Chemical Genomics Center [NCGC] NIH Molecular Libraries Probe Production Centers Network [MLPCN] MLPCN Grant: R03 MH084842-01 Assay Submitter (PI): Wei Zheng NCGC Assay Overview: Alpha-galactosidase is a homodimeric glycoprotein that hydrolyzes the terminal alpha-galactosyl moieties from glycolipids and glycoproteins. Deficiency of this enzyme results in Fabry Disease with progressive accumulation of globotriaosylceramide and other glycosphingolipids in vascular endothelial cells that causes renal failure, myocardial infarction and stroke, and premature death in patients. It has been reported that the improper folding and trafficking of alpha-galactosidase resulting from genetic mutations may account for a significant number of Fabry patients. […] We optimized this alpha-galactosidase assay in 1536-well plate format for identification of novel small molecule inhibitors or activators with structures other than the sugar analogs in order to develop new pharmacological chaperones. In particular, this assay is directed towards discovering compounds active in more natural setting, tissue homogenate, that may have been missed by screens of the purified enzyme under more stringent conditions.
NCGC Assay Protocol Summary: This is a fluorogenic enzyme assay with 4-methylumbelliferyl-alpha-D-galactopyranoside as the substrate and human spleen homogenate containing alpha-galactosidase as the enzyme preparation. Upon hydrolysis of this fluorogenic substrate, the resulting product, 4-methylumbelliferone (which excites at 365 nm and emits at 440 nm) can be detected by a fluorescence plate reader. Data were normalized to the controls for basal activity (without enzyme) and 100% activity (with enzyme). The AC50 values were determined from concentration-response data modeled with the standard Hill equation. Assay buffer: 50 mM citric acid (titrated with potassium phosphate to pH 5.0), 0.01% Tween-20 (pH 5.0 is an optimal condition for this enzyme assay) 1536-well assay protocol for the alpha-galactosidase from human spleen homogenate: (1) Add 2 ul/well spleen homogenate (1 ug) (2) Add 23 nL compounds in DMSO solution. The final titration was 0.5 nM to 58 uM. (3) Add 2 ul of substrate (1 mM final) (4) Incubate at 37C for 40 min (5) Add 2 ul stop solution (1M NaOH and 1M Glycine mixture, pH 10) (6) Detect the assay plate in a ViewLux plate reader (PerkinElmer) with Ex=365 nm and Em=440nm. Keywords: Alpha-galactosidase, Fabry Disease, pharmacological chaperone, chaperone therapy, high throughput screening, alpha- galactosidase inhibitor, MLSMR, MLSCN, NIH Roadmap, qHTS and NCGC

Activity change, negative = inhibition, inactive:
COc1ccc(NC(=O)CSc2nnc(-c3ccccc3F)n2C2CC2)cc1S(N)(=O)=O -3.7%
Cc1cc(C(=O)COc2ccccc2[N+](=O)[O-])c(C)n1-c1cccc(S(=O)(=O)N2CCOCC2)c1 -10.8%
Oc1ccc(-c2c(-c3ccccc3)nn3c(C(F)(F)F)cc(C(F)(F)F)nc23)cc1 1.09%
CCCn1c(C)nc2c(NCCCCN(CC)CC)nc(C)nc21 -5.51%
COc1ccc(C2=Nn3c(nnc3-c3ccccc3O)SC2)cc1 8.2%
O=C(Cc1coc2ccc3ccccc3c12)NCc1cccs1 -1.17%
O=C(CSC(=S)N1CCCCC1)c1c(F)cccc1F -0.717%
O=c1c([N+](=O)[O-])cccn1Cc1ccc(F)cc1Cl -3.55%
CCc1nnc(NC(=O)C2CC(=O)N(c3ccc4c(c3)OCCO4)C2)s1 (centres undefined) -3.08%
CCOC(=O)N1CCN(C(=O)c2ccccc2N(Cc2ccccc2)S(=O)(=O)c2ccc(OC)cc2)CC1 -14.8%
O=S(O)S(=O)(=O)O -0.576%
COc1c(O)c2c(=O)cc(OC)c3c4c(OC)cc(=O)c5c(O)c(OC)c6c(c(c1C[C@@](C)(O)[C@H]6C(C)=O)c23)c54 6.25%
NC(=O)C1(C(N)=O)OC1c1ccc(Cl)cc1Cl (centres undefined) 0.677%
C/C(=N/N1CCN(Cc2cccc3ccccc23)CC1)c1cccnc1 -9.31%
COc1ccc(N(C(=O)c2ccc(C)cc2)S(=O)(=O)c2cccs2)cc1 -18.5%
C[C@H]1CC[C@H](C(=O)O)N[C@@H]1c1ccc(C#Cc2ccccc2)cc1 7.47% [at 17.5 µM]
COc1ccc(-c2cn3ccc(C)cc3n2)cc1 -13.9%
CCN(CC)CCOCCOc1ccc(Cl)c2ccccc12 -6.85%
Cc1noc(C)c1-c1ccc2ncnc(NC(C)c3ccco3)c2c1 (centres undefined) -0.605%
Nc1ncnc2c1ncn2C1CC(O)C(CO)O1 (centres undefined)
O=C(Nc1ccc2c(c1)OCO2)c1sc2cc(Cl)ccc2c1Cl 0.413%
C/C(=N\NC(=O)c1ccc(C)cc1)C1C(=O)c2ccccc2C1=O -4.85%
COc1ccccc1N1CCN(C(=O)c2ccc(Cl)c(S(=O)(=O)N3CCCC3)c2)CC1 -1.09%
CCOC(OCC)OCC -7.34%
Cc1ccc(C)c2[nH]c(=O)c(CN(Cc3cccnc3)C(=S)NCc3ccco3)cc12 13.4%
Cc1ccc(CNC(=O)C2(C(F)(F)F)C/C(=C\CCO)CCCO2)o1 (centres undefined) 0.634%
COc1cccc(NC(=O)CC2C(=O)NCCN2C(=S)Nc2ccc(F)cc2)c1 (centres undefined) -0.318%
Cc1ccc(SCC(CC(C)C)N2CCN(CCc3ccccc3)CCC2=O)cc1 (centres undefined) -7.8%
COC(=O)c1sc(=S)n(-c2ccc(Cl)cc2)c1C 13.2%
COC(=O)c1ccc([C@@H](O)[C@H](C)C(=O)CC(=O)OC(C)(C)C)cc1 2.63%
C[C@@H](O)[C@@H]1NC(=O)[C@H](CCCCN)NC(=O)[C@H](Cc2c[nH]c3ccccc23)NC(=O)[C@H](Cc2ccccc2)NC(=O)[C@H](Cc2ccccc2)NC(=O)[C@H](CC(N)=O)NC(=O)[C@H](CCCCN)NC(=O)[C@@H](NC(=O)[C@@H]2CCCN2)CSSC[C@@H](C(=O)N[C@@H](CCCCN)C(=O)O)NC(=O)[C@H](CO)NC(=O)[C@H](CO)NC(=O)[C@H](Cc2ccccc2)NC1=O (HELM PEPTIDE1{P.C.K.N.F.F.W.K.T.F.S.S.C.K}$PEPTIDE1,PEPTIDE1,2:R3-13:R3$$$V2.0) 0.42%
Cc1ccccc1N1CCN(Cc2nc(Cc3ccccc3F)no2)CC1 -25.5%
O=c1cc(-c2ccc(O)cc2)oc2c(-c3cc(-c4cc(=O)c5c(O)cc(O)cc5o4)ccc3O)c(O)ccc12 0.218%
O=C(CSc1nc(O)c(Cc2ccccc2)c(=O)[nH]1)Nc1nc2c(s1)CCCC2 6.1%
CCOC(=O)C1=C(CN2CCc3ccccc32)NC(=O)NC1c1ccc(Cl)cc1 (centres undefined) -11.2%
C=CCOC(=O)C(=C)C -2.52%
COc1ccc(-c2ccc(C3C4C=CCCC4(C)C(=O)N3Cc3ccccc3)c(F)c2)cc1OC (centres undefined) 1.48%
Cc1cccc(CNc2ccnc(-c3cccnc3)n2)c1 5.5%
OCCC(O)CO (centres undefined)
C/C=C/c1ccc(OCC(O)CN2CCCCCCC2)c(OC)c1 (centres undefined) -2.95%
Cc1ccc(N(C(=O)c2ccc(S(=O)(=O)N(C)C)cc2)C2C=CS(=O)(=O)C2)cc1 (centres undefined) 1.39%
CC[C@H](C)[C@H](NC(=O)[C@H](CCCNC(=N)N)NC(=O)[C@H](CCCNC(=N)N)NC(=O)[C@H](CC(C)C)NC(=O)[C@H](Cc1ccccc1)NC(=O)CNC(=O)CNC(=O)[C@@H](N)Cc1ccc(O)cc1)C(=O)N[C@@H](CCCNC(=N)N)C(=O)N1CCC[C@H]1C(=O)N[C@@H](CCCCN)C(=O)N[C@@H](CC(C)C)C(=O)N[C@@H](CCCCN)C(=O)N[C@@H](Cc1c[nH]c2ccccc12)C(=O)N[C@@H](CC(=O)O)C(=O)N[C@@H](CC(N)=O)C(=O)N[C@@H](CCC(N)=O)C(=O)O -4.4%
CC(C)=CCC[C@]1(C)[C@@H](CC=C(C)C)C[C@@]2(CC=C(C)C)C(=O)[C@]1(C(=O)C(C)C)C(=O)C(CC=C(C)C)=C2O -1.9%
COC(=O)C(CC(C)C)NS(=O)(=O)c1cc(Br)ccc1Br (centres undefined) 4.91%
